# Unmarked numbers belong to inactive results.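 Rule for the calls: active = growth AUC significantly below the DMSO wells by Dunnett test; inactive = the rest.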
# Compound: O=C(Oc1ccccc1)n1c(C(F)(F)F)nc2cc(Cl)c(Cl)cc21
# Experiment: relative growth (AUC of 72 h growth curve relative to DMSO control, dAUC) (ratio); higher = more growth (less inhibition), active = hit call of the paper
# Details: 20 µM
# Description: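 Environmental bacterial isolates (Iceland stream sediment and Silwood Park soil) and whole stream-sediment communities were grown in LB from a 1:100 dilution with each pesticide at 20 µM (1% DMSO). A600 was read hourly for 72 h and the area under a spline-fitted growth curve (AUC) was computed. dAUC is the mean AUC of 3 biological replicates divided by the mean AUC of the DMSO controls. Significance was tested by Dunnett's test against the DMSO control.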
row,Target,relative growth
1,Pseudomonas 6 (Pseudomonas sp.),0.777
2,Arthrobacter 1 (Arthrobacter humicola),0.211 (active)
3,Microbacterium 1 (Microbacterium arborescens),0.785 (active)
4,Arthrobacter 2 (Arthrobacter humicola),0.00975 (active)
5,Pseudomonas 2 (Pseudomonas vancouverensis),0.735 (active)
6,Paenibacillus 1 (Paenibacillus castaneae),0.00512 (active)
7,Pseudomonas 3 (Pseudomonas mandelii),0.765 (active)
8,Oryzobacter 1 (Oryzobacter terrae),0.00822 (active)
9,Aeromonas 3 (Aeromonas popoffii),0.337 (active)
10,Aeromonas 2 (Aeromonas sobria),0.0369 (active)
11,Rhizobium 1 (Rhizobium herbae),0.0292 (active)
12,Bacillus 1 (Bacillus foraminis),0.747
13,Pseudomonas 4 (Pseudomonas peli),0.336 (active)
14,Carnobacterium 1 (Carnobacterium gallinarum),0.0839 (active)
15,Aeromonas 1 (Aeromonas sp. AE235),0.32 (active)
16,Community 8,0.787

row,Target,relative growth
1,Community 9,0.363 (active)
2,Hymenobacter 1 (Hymenobacter glaciei),0.165 (active)
3,Community 7,1.01
4,Community 6,0.563 (active)
5,Arthrobacter 3 (Arthrobacter sp.),0.0715 (active)
6,Community 4,0.809
7,Pseudomonas 5 (Pseudomonas baetica),0.765 (active)
8,Serratia 1 (Serratia sp. 2015-2462-01),0.366 (active)
9,Argrobacterium 1 (Agrobacterium sp.),0.752 (active)
10,Sphingomonas 2 (Sphingomonas sp.),0.0208 (active)
11,Pseudomonas 1 (Pseudomonas baetica),0.741
12,Flavobacterium 1 (Flavobacterium glaciei),0.0789 (active)
13,Prolinoborus 1 (Prolinoborus fasciculus),0.283 (active)
14,Neobacillus 1 (Neobacillus soli),0.826
15,Community 10,0.772
16,Flavobacterium 2 (Flavobacterium succinicans),0.0416 (active)
